The campaign covered roughly 370,000 compounds. About 520 (0.14%) were called active. Only a selection was taken, and actives are over-represented in it overall. Values without a mark were called inactive. Rule as the data show it: active = activation above about 40%; inactive = the rest.
These molecules were tested against Atrial natriuretic peptide receptor 1 (Homo sapiens) (UniProt P16066) (assay: GC-A stimulated cGMP production enhancers – HEK293 GC-A cells, cGMP TR-FRET, EC30 ANP, primary screen (AID 1671463)). Conditions: at 10 µM, stronger effect = higher value, 0% at EC30 ANP, 100% saturating ANP.
Chain of Atrial natriuretic peptide receptor 1 (Homo sapiens) (P16066 whole entry, looked up): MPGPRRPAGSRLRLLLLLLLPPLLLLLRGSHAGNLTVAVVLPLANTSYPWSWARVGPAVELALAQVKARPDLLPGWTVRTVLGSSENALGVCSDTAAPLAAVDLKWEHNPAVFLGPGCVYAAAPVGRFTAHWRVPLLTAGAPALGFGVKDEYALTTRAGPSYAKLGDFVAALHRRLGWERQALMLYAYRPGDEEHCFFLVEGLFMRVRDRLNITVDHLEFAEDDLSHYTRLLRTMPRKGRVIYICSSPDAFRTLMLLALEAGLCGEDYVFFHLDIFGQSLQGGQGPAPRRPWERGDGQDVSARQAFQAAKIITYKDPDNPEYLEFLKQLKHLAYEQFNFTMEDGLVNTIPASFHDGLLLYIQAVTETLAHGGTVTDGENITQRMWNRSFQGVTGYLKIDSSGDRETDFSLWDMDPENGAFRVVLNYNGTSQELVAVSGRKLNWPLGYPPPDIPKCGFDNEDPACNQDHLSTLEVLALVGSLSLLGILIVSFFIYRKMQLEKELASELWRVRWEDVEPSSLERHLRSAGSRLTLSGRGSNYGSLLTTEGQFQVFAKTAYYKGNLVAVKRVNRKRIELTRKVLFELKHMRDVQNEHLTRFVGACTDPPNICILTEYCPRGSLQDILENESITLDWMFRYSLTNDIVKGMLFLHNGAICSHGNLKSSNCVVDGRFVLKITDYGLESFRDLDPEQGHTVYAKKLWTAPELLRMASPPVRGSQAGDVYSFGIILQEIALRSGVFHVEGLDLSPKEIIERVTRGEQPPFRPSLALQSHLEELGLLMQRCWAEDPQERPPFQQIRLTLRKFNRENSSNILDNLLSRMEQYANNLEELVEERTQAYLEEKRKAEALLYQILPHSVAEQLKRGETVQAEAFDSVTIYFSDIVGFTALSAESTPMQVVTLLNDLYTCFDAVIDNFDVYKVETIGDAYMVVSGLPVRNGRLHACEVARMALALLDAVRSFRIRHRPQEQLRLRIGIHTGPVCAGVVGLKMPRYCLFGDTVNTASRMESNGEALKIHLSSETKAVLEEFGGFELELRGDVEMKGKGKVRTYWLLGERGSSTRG
For COC(=O)c1cn(C)c2ccc(S(=O)(=O)N3CC(C)CC(C)C3)cc2c1=O (stereo not drawn), the activation was -6.76%. For CCC(=O)Nc1ccc(-c2ccc(N3CCCCC3)nn2)cc1, the activation was 1.98%. Molecule O=S(=O)(c1ccc(-c2ccccc2)cc1)N1CCCC1 has an activation of 0.74%. In the case of C#CCCN([C@H](C(=O)OC)C(C)C)S(=O)(=O)c1ccc(F)cc1Br, the activation was -5.17%. Molecule Nc1c(N(CCO)C(=O)C2CCCCC2)c(=O)[nH]c(=O)n1Cc1ccccc1 has an activation of -4.4%. Cc1ccc(Cl)cc1NC(=O)COC(=O)C1CCCCC1 gave an activation of 4.33%. Work on CC1CCN(CCCNC(=O)CN2C(=O)CSc3ccc(S(=O)(=O)N4CCCCC4)cc32)CC1 yielded an activation of 3.44%. With O=C(NCCc1ccco1)c1nn(Cc2ccccc2)c(=O)c2ccccc12 the activation was 41.3% (active). In the case of O=C(CSc1nc2ccccc2n1Cc1ccccc1)NNC(=S)Nc1ccccc1, the activation was 0.91%. Cc1cc(C)c(C#N)c(SCS(=O)c2ccc(C(C)(C)C)cc2)n1 (stereo not drawn) showed an activation of 4.18%. COc1ccc(C2CC(c3ccccc3)=NN2C(=O)c2ccc(Cl)c([N+](=O)[O-])c2)cc1 (stereo not drawn) was tested, and the activation was 69.5% (active). For CC(=O)Nc1cc(-c2ccccc2N(C)C)cn2c(-c3ccc(F)c(Cl)c3)cnc12, the activation was 3.6%. With O=C1CN(C(=O)c2ccccc2F)C(c2ccc(F)cc2)c2cc(F)ccc2N1 (stereo not drawn) the activation was -11%. For CSCC[C@H](NC(=O)NC1CCCC1)C(=O)O, the activation was 0.42%. COc1ccc(NC(=O)C(CC(C)C)NC(=O)C2CCC(C)CC2)cc1 (stereo not drawn) showed an activation of -0.39%. CCOc1ccc(-n2cnc3c(=O)[nH]c(N)nc32)cc1 gave an activation of 23%. CC(C)COC(=O)n1c(=O)oc2ccc(S(=O)(=O)N3CCCCC3)cc21 showed an activation of 0.62%. For Cc1nc(-c2ccc(Cl)cc2)sc1C(=O)CBr, the activation was 49.9% (active). CC(NC(=O)CCCC1CCCCC1)c1ccc(S(N)(=O)=O)cc1 (stereo not drawn) showed an activation of -4.53%. For Cc1nn(Cc2ccccc2)c(C)c1C(=O)N1CCN(CC(=O)Nc2ccccc2Cl)CC1, the activation was 4.37%. For CCC(=O)Nc1ccc(Nc2nc(Cl)nc(Nc3ccc(NC(=O)CC)cc3)n2)cc1, the activation was 41.8% (active). For COc1cc(NC(=O)c2ccc(CNc3c(N4CCCC4)c(=O)c3=O)cc2)cc(OC)c1OC, the activation was -2.1%. Work on Nc1ccc(N=Nc2ccccc2Cl)c(N)n1 yielded an activation of 38.8%. In the case of COc1ccc(NC(=O)CN(C)C(=O)Cc2coc3cc(C)c(C)cc23)cc1, the activation was 0.74%. With O=c1[nH]c2c(c(=O)n1-c1ccccc1)CCO2 the activation was -0.17%. Work on COc1ccc(CCNC(=O)COc2ccc3c(c2)OCO3)cc1 yielded an activation of -3.12%. COCCCNC(NC(=O)c1ccc(OC)cc1)C(Cl)(Cl)Cl (stereo not drawn) gave an activation of -6.96%. Work on COc1ccc(CN2CC[C@H]3C=CC[C@@H](C(=O)N4CCOCC4)[C@H]3C2=O)cc1OC yielded an activation of 1.45%. Cc1ccc(S(=O)(=O)CC(=O)NC(C)c2ccccc2)cc1 (stereo not drawn) showed an activation of 4.14%. Work on Cc1nc(N2CCCC2C(=O)O)c2oc3ccccc3c2n1 (stereo not drawn) yielded an activation of -1.86%. Cc1noc(C)c1COC(=O)COc1ccc(-c2ccccc2)cc1 was tested, and the activation was 42% (active). Nc1c(-c2cccc(Cl)c2)cnn1-c1cccc([N+](=O)[O-])c1 showed an activation of -2.54%. With Cc1oc2cc3oc(=O)ccc3cc2c1C the activation was -1.91%. CCCc1nn(C)c2c(=O)[nH]c(-c3cc(S(N)(=O)=O)ccc3OCC)nc12 was tested, and the activation was 53.2% (active). Cc1ccc(C(=O)NCC(=O)NCc2cc(=O)n(C)c(=O)n2C)cc1 showed an activation of 1.88%. Molecule CCCCN1C(=S)NC[C@@H]1C(C)CC (stereo partly drawn) has an activation of -0.8%. In the case of Cc1ccc(S(=O)(=O)NNC(=S)NC(C)(C)C)cc1, the activation was 4.04%. Cc1ccn(-c2cccc(-n3ccc(C)n3)n2)n1 gave an activation of 5.87%. In the case of COc1ccc(C#CCNCc2ccc(OC)cc2OC)cc1, the activation was -0.15%. Work on Cc1csc(NC(=O)C2CCCN2C(=O)OCC(C)C)n1 (stereo not drawn) yielded an activation of -0.58%. CC(=O)OCCN1CCCC12CCC(c1ccccc1)CC2 (stereo not drawn) showed an activation of 4.33%. Work on O=C(O)CCSc1nnc(-c2ccccc2)n1-c1ccccc1 yielded an activation of 4.68%. COC(=O)COc1ccc2c(=O)c(Oc3ccccc3Br)coc2c1 was tested, and the activation was 46.5% (active). In the case of COCc1c(C(=O)OCc2c(C)noc2C)oc2ccccc12, the activation was 2.41%. CN(CC(=O)Nc1c(Cl)cccc1Cl)C(=O)c1ccncc1 was tested, and the activation was 3.63%. Work on O=C(Nc1cccc(Br)c1)C1CC(=O)N(C2CCCC2)C1 (stereo not drawn) yielded an activation of 0.08%. Cc1nc(-c2ccc(Cl)cc2)sc1C1(C)CC(c2ccccc2F)=NO1 (stereo not drawn) gave an activation of 2.63%. In the case of Fc1ccc2c(c1)C(c1cccnc1)=NNC(c1cccs1)=N2, the activation was -28.1%. CCn1nc(C(=O)NNC(=O)C2CSC3(C)CCC(=O)N23)c2ccccc2c1=O (stereo not drawn) showed an activation of -1.32%. Cn1nc(C(F)(F)F)cc1-c1ccc(/C=C(\C#N)C(=O)c2cccc(C(F)(F)F)c2)s1 showed an activation of 25.6%. Cc1cc(=O)n2nc(N3CCC(C(=O)Nc4c(F)c(F)c(F)c(F)c4F)CC3)sc2n1 gave an activation of 0.6%. With CCc1nc2c(OCc3cccc(OC)c3)cccn2c1N(C)C(=O)C(C)C the activation was -2.25%. For CN(C)CCn1c2c(c(SCC(=O)NCc3ccccc3)nc1=O)CCC2, the activation was 3.93%. O=C(OCC(=O)N1CCCC1)c1ccc(Cl)nc1 gave an activation of -0.33%. Molecule O=C(CSc1nnc(-c2ccncc2)o1)Nc1cccc(Cl)c1 has an activation of -5.53%. With CCOc1ccccc1N1CCN(C(=S)Nc2ccc(S(N)(=O)=O)cc2)CC1 the activation was 2.84%. In the case of O=C(Nc1cc(S(=O)(=O)N2CCOCC2)ccc1OCC(F)(F)F)c1ccc(N2CCCC2=O)cc1, the activation was -0.92%. COC(=O)[C@@H](NC(=O)Nc1cc(Cl)ccc1C)C(C)C was tested, and the activation was 4.54%. CC(=O)c1ccc(S(=O)(=O)NC2CC(=O)N(c3ccc4c(c3)OCCO4)C2)cc1 (stereo not drawn) showed an activation of 4.47%. Cc1ccc(NS(=O)(=O)c2ccc(-c3coc(C)n3)cc2)c(C)c1 was tested, and the activation was 4.2%. COc1ccccc1CNC(=O)CSc1nc(=O)n(Cc2ccncc2)c2c1CCC2 was tested, and the activation was 2.8%. In the case of COc1ccc([N+](=O)[O-])cc1NC(=O)CC1SC(=Nc2cccc(C)c2C)N(/N=C(\C)c2ccc(C)cc2)C1=O (stereo not drawn), the activation was 0.41%. CCc1c(C)sc(NC(=O)OC)c1C(=O)N1CCOCC1 was tested, and the activation was 0.05%. In the case of O=C(CN1C2CCC1CC(NC(=O)C1CC1)C2)NCc1ccccc1 (stereo not drawn), the activation was 0.13%. CC(C)(C)C(=O)CCN1C(=O)C2(OCCO2)c2ccccc21 showed an activation of 1.22%. CCCCCCCCN1C(=O)[C@@H](CC(=O)NCc2ccccc2)C[C@@]2(C(=O)OC)C1=C[C@H](C(C)(C)C)O[C@@H]2C gave an activation of 2.65%. For O=C1/C(=C\c2ccc([N+](=O)[O-])cc2)CS(=O)(=O)C/C1=C/c1ccc([N+](=O)[O-])cc1, the activation was 43.4% (active). In the case of C=CCOc1ccc(Cl)cc1CNCCCN1CCOCC1, the activation was -6.85%. COC(=O)Cc1ccc(OC(=O)C2CCN(S(=O)(=O)c3ccc(OC)c(OC)c3)CC2)cc1 gave an activation of 3.18%. CC(C)Oc1ccc(C(CC(=O)N2CCOCC2)C(C)C)cc1 (stereo not drawn) was tested, and the activation was -1.14%. For Cc1cccc(NC(=O)C2CCCN2S(=O)(=O)c2ccc(F)cc2)c1C (stereo not drawn), the activation was 0.56%. CC[C@H](C)[C@@H](C(=O)N1CCNCC1)n1cc([C@@H](N)Cc2ccc(O)cc2)nn1 was tested, and the activation was -0.45%. For CCOC(=O)CNc1nc(Cl)nc(Nc2ccccc2)n1, the activation was -0.38%.

Reference: PubChem BioAssay AID1671463 (Sanford-Burnham Center for Chemical Genomics, 2021)
